Measurements as given in PMC5540273 (PLoS ONE, 2017).
Where “and” joins values, the source holds several entries; their conditions need not be identical. Identical values can stand only once. Like-named read-outs stand apart in the source and are kept apart here.

What was measured:
PAK6 = details: n = 1
PAK7 = details: n = 1
PCTK1 = system: T1, PCTK1; details: concentration: 1 μM, replicates: in singlicate; n = 1
T1 construct: gene CDK16

PCTK2 = system: T2, PCTK2; details: concentration: 1 μM, replicates: in singlicate; n = 1
T2 construct: gene CDK17

PCTK3 = system: T3, PCTK3; details: n = 1
T3 construct: gene CDK18

PDGFRA = details: n = 1
PDGFRB = details: n = 1
PDPK1 = details: n = 1
PFTAIRE2 = details: n = 1
PFTK1 = system: T4, PFTK1; details: n = 1
T4 construct: gene CDK14

PHKG1 = details: concentration: 1 μM, replicates: in singlicate; n = 1
PHKG2 = details: n = 1
PIK3C2B = details: n = 1
PIK3C2G = details: concentration: 1 μM, replicates: in singlicate; n = 1
PIK3CA = details: concentration: 1 μM, replicates: in singlicate; n = 1
PIK3CB = details: n = 1
PIK3CD = details: n = 1
PIK3CG = details: n = 1
PIK4CB = system: T5, PIK4CB; details: n = 1
T5 construct: gene PI4KB

PIKFYVE = details: concentration: 1 μM, replicates: in singlicate; n = 1
[1] = concentration: 1 μM, replicates: in singlicate
[2] = concentration: 1 μM,replicates: in singlicate, 1 µM
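Also: KINOMEscan kinase panel screen.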

CN1C(=O)C(Nc2ccc(Cl)c(C(=O)O)c2)=C(c2ccc(Cl)cc2)C1=O [SB-404290]
%Inh (PAK6; [1]): 0%
%Inh (PAK7; [1]): 10%
%Inh (PCTK1): 0%
%Inh (PCTK2): 6%
%Inh (PCTK3; [1]): 0%
%Inh (PDGFRA; [1]): 27%
%Inh (PDGFRB; [1]): 0%
%Inh (PDPK1; [1]): 0%
%Inh (PFTAIRE2; [1]): 11%
%Inh (PFTK1; [1]): 0%
%Inh (PHKG1): 0%
%Inh (PHKG2; [1]): 0%
%Inh (PIK3C2B; [1]): 34%
%Inh (PIK3C2G): 20%
%Inh (PIK3CA): 7%
%Inh (PIK3CB; [1]): 0%
%Inh (PIK3CD; [1]): 0%
%Inh (PIK3CG; [1]): 23%
%Inh (PIK4CB; [1]): 16%
%Inh (PIKFYVE): 13%

O=C(Nc1ccccc1)Nc1cccc(Oc2ccc3nccn3n2)c1
%Inh (PAK6; [1]): 0%
%Inh (PAK7; [1]): 29%
%Inh (PCTK1): 0%
%Inh (PCTK2): 5%
%Inh (PCTK3; [1]): 0%
%Inh (PDGFRA; [1]): 98.9%
%Inh (PDGFRB; [1]): 100%
%Inh (PDPK1; [1]): 0%
%Inh (PFTAIRE2; [1]): 57%
%Inh (PFTK1; [1]): 0%
%Inh (PHKG1): 0%
%Inh (PHKG2; [1]): 9%
%Inh (PIK3C2B; [1]): 0%
%Inh (PIK3C2G): 0%
%Inh (PIK3CA): 0%
%Inh (PIK3CB; [1]): 0%
%Inh (PIK3CD; [1]): 14%
%Inh (PIK3CG; [1]): 6%
%Inh (PIK4CB; [1]): 0%
%Inh (PIKFYVE): 0%

CSc1nn2c(=O)cc(N3CCOCC3)nc2n1Cc1cccc(C(F)(F)F)c1C [GSK2363608]
%Inh (PAK6; [2]): 12% and 0%
%Inh (PAK7; [2]): 1% and 0%
%Inh (PCTK1): 2%
%Inh (PCTK2): 0%
%Inh (PCTK3; [2]): 0% and 5%
%Inh (PDGFRA; [2]): 15% and 0%
%Inh (PDGFRB; [2]): 12% and 8%
%Inh (PDPK1; [2]): 7% and 0%
%Inh (PFTAIRE2; [2]): 23% and 6%
%Inh (PFTK1; [2]): 21% and 6%
%Inh (PHKG1): 0%
%Inh (PHKG2; [2]): 5% and 0%
%Inh (PIK3C2B; [2]): 25% and 20%
%Inh (PIK3C2G): 0%
%Inh (PIK3CA): 9%
%Inh (PIK3CB; [2]): 97% and 100%
%Inh (PIK3CD; 1 µM): 94.4% and 94.3%
%Inh (PIK3CG; [2]): 17% and 16%
%Inh (PIK4CB; [2]): 14% and 4%
%Inh (PIKFYVE): 0%

Fc1cc(Cl)ccc1Nc1ccnc2cc(-c3ccc(CN4CCCCC4)o3)ccc12 [GW560116]
%Inh (PAK6; [1]): 0%
%Inh (PAK7; [1]): 16%
%Inh (PCTK1): 0%
%Inh (PCTK2): 0%
%Inh (PCTK3; [1]): 27%
%Inh (PDGFRA; [1]): 65%
%Inh (PDGFRB; [1]): 94.8%
%Inh (PDPK1; [1]): 100%
%Inh (PFTAIRE2; [1]): 0%
%Inh (PFTK1; [1]): 18%
%Inh (PHKG1): 0%
%Inh (PHKG2; [1]): 0%
%Inh (PIK3C2B; [1]): 0%
%Inh (PIK3C2G): 0%
%Inh (PIK3CA): 0%
%Inh (PIK3CB; [1]): 0%
%Inh (PIK3CD; [1]): 0%
%Inh (PIK3CG; [1]): 0%
%Inh (PIK4CB; [1]): 0%
%Inh (PIKFYVE): 0%

Cc1csc(-c2nc(Nc3ccncc3)c3ccccc3n2)n1 [GW869640]
%Inh (PAK6; [1]): 0%
%Inh (PAK7; [1]): 8%
%Inh (PCTK1): 20%
%Inh (PCTK2): 0%
%Inh (PCTK3; [1]): 12%
%Inh (PDGFRA; [1]): 36%
%Inh (PDGFRB; [1]): 0%
%Inh (PDPK1; [1]): 0%
%Inh (PFTAIRE2; [1]): 21%
%Inh (PFTK1; [1]): 5%
%Inh (PHKG1): 14%
%Inh (PHKG2; [1]): 1%
%Inh (PIK3C2B; [1]): 37%
%Inh (PIK3C2G): 31%
%Inh (PIK3CA): 13%
%Inh (PIK3CB; [1]): 50%
%Inh (PIK3CD; [1]): 26%
%Inh (PIK3CG; [1]): 30%
%Inh (PIK4CB; [1]): 57%
%Inh (PIKFYVE): 78%

COc1ccc2nc(-c3cccc(C)n3)nc(Nc3ccncc3)c2c1 [GSK204919]
%Inh (PAK6; [1]): 0%
%Inh (PAK7; [1]): 1%
%Inh (PCTK1): 5%
%Inh (PCTK2): 0%
%Inh (PCTK3; [1]): 36%
%Inh (PDGFRA; [1]): 0%
%Inh (PDGFRB; [1]): 25%
%Inh (PDPK1; [1]): 12%
%Inh (PFTAIRE2; [1]): 0%
%Inh (PFTK1; [1]): 14%
%Inh (PHKG1): 0%
%Inh (PHKG2; [1]): 0%
%Inh (PIK3C2B; [1]): 3%
%Inh (PIK3C2G): 0%
%Inh (PIK3CA): 0%
%Inh (PIK3CB; [1]): 0%
%Inh (PIK3CD; [1]): 0%
%Inh (PIK3CG; [1]): 0%
%Inh (PIK4CB; [1]): 5%
%Inh (PIKFYVE): 81%

Cc1nnc(-c2ccc3occ(-c4ccc(S(C)=O)cc4)c3c2)[nH]1 (centres unmarked)
%Inh (PAK6; [1]): 13%
%Inh (PAK7; [1]): 5%
%Inh (PCTK1): 8%
%Inh (PCTK2): 0%
%Inh (PCTK3; [1]): 0%
%Inh (PDGFRA; [1]): 36%
%Inh (PDGFRB; [1]): 0%
%Inh (PDPK1; [1]): 0%
%Inh (PFTAIRE2; [1]): 24%
%Inh (PFTK1; [1]): 6%
%Inh (PHKG1): 15%
%Inh (PHKG2; [1]): 16%
%Inh (PIK3C2B; [1]): 3%
%Inh (PIK3C2G): 17%
%Inh (PIK3CA): 9%
%Inh (PIK3CB; [1]): 28%
%Inh (PIK3CD; [1]): 0%
%Inh (PIK3CG; [1]): 5%
%Inh (PIK4CB; [1]): 0%
%Inh (PIKFYVE): 17%

Fc1cccc(COc2nnc(-c3ccc4c(c3)CCO4)o2)c1
%Inh (PAK6; [1]): 38%
%Inh (PAK7; [1]): 17%
%Inh (PCTK1): 8%
%Inh (PCTK2): 6%
%Inh (PCTK3; [1]): 0%
%Inh (PDGFRA; [1]): 28%
%Inh (PDGFRB; [1]): 0%
%Inh (PDPK1; [1]): 0%
%Inh (PFTAIRE2; [1]): 7%
%Inh (PFTK1; [1]): 2%
%Inh (PHKG1): 0%
%Inh (PHKG2; [1]): 0%
%Inh (PIK3C2B; [1]): 0%
%Inh (PIK3C2G): 0%
%Inh (PIK3CA): 0%
%Inh (PIK3CB; [1]): 14%
%Inh (PIK3CD; [1]): 17%
%Inh (PIK3CG; [1]): 7%
%Inh (PIK4CB; [1]): 0%
%Inh (PIKFYVE): 24%

CS(=O)(=O)c1ccc(-c2nc3n(c2-c2ccncc2)CCC3)cc1 [SKF-105942]
%Inh (PAK6; [1]): 99.2%
%Inh (PAK7; [1]): 0%
%Inh (PCTK1): 11%
%Inh (PCTK2): 0%
%Inh (PCTK3; [1]): 0%
%Inh (PDGFRA; [1]): 0%
%Inh (PDGFRB; [1]): 4%
%Inh (PDPK1; [1]): 0%
%Inh (PFTAIRE2; [1]): 12%
%Inh (PFTK1; [1]): 37%
%Inh (PHKG1): 3%
%Inh (PHKG2; [1]): 0%
%Inh (PIK3C2B; [1]): 0%
%Inh (PIK3C2G): 0%
%Inh (PIK3CA): 0%
%Inh (PIK3CB; [1]): 0%
%Inh (PIK3CD; [1]): 0%
%Inh (PIK3CG; [1]): 0%
%Inh (PIK4CB; [1]): 100%
%Inh (PIKFYVE): 0%

Cl.Oc1ccc(-c2nc(-c3ccccc3)[nH]c2-c2ccncc2)cc1 [SB-428218]
%Inh (PAK6; [1]): 0%
%Inh (PAK7; [1]): 0%
%Inh (PCTK1): 4%
%Inh (PCTK2): 0%
%Inh (PCTK3; [1]): 20%
%Inh (PDGFRA; [1]): 0%
%Inh (PDGFRB; [1]): 13%
%Inh (PDPK1; [1]): 0%
%Inh (PFTAIRE2; [1]): 0%
%Inh (PFTK1; [1]): 21%
%Inh (PHKG1): 49%
%Inh (PHKG2; [1]): 0%
%Inh (PIK3C2B; [1]): 0%
%Inh (PIK3C2G): 0%
%Inh (PIK3CA): 0%
%Inh (PIK3CB; [1]): 0%
%Inh (PIK3CD; [1]): 0%
%Inh (PIK3CG; [1]): 0%
%Inh (PIK4CB; [1]): 0%
%Inh (PIKFYVE): 46%
